Experimental data as given in PubChem BioAssay (EPA / NIEHS).
Records with an inconclusive call do not appear. Active and inactive are the calls of the source. Rule for the calls, unless noted: active = hit-call score of the fitted dose curve at least 0.9, where 1 is the maximum; inconclusive = response in the unintended direction; inactive = score below 0.9.

Tested on: not listed separately
Experiment: CCTE_Mundy_HCI_iCellGluta_NOG_NeuronCount: CCTE's Neurite Outgrowth Assay in iCellGluta cells for Neuron Count, Mundy Lab (AID 2284340);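 note: cells fixed about 48 h after compound addition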
Details: not given
Procedure, shortened: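 Neuron count read by automated high-content imaging of Hoechst 33342 and betaIII-tubulin/Alexa Fluor-488 labelling in human iPSC glutamatergic neurons. Activity fitted relative to DMSO.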

For `CO/C=C(/C(=O)OC)c1ccccc1Oc1cc(Oc2ccccc2C#N)ncn1`, which AC50 is on record?
Its AC50 is 66 µM (active).

Which AC50 does the source give for `COC(=O)N(OC)c1ccccc1COc1ccn(-c2ccc(Cl)cc2)n1` here?
The AC50 was 12.7 µM (active).

Which outcome does the source give for `CCCCNC(=O)n1c(NC(=O)OC)nc2ccccc21` here?
Its outcome is “inactive”.

Which AC50 does the source give for `CN(C)C(=S)SSC(=S)N(C)C` here?
Its AC50 is 0.0675 µM (active).

Which outcome does the source give for `C=CCC1=C(C)[C@@H](OC(=O)[C@@H]2[C@@H](C=C(C)C)C2(C)C)CC1=O` here?
Its outcome is “inactive”.

For `CC(C)(C)c1ccc(CSc2cnn(C(C)(C)C)c(=O)c2Cl)cc1`, which AC50 is on record?
The AC50 was 6.79 µM (active).

For `N#Cc1nn(-c2c(Cl)cc(C(F)(F)F)cc2Cl)c(N)c1S(=O)C(F)(F)F` (configuration not stated), which outcome is on record?
Its outcome is “inactive”.

For `CCCCC(CC)COC(=O)c1ccccc1C(=O)OCC(CC)CCCC` (configuration not stated), which AC50 is on record?
Its AC50 is 18.8 µM (active).

Which outcome does the source give for `C=CC1(C)OC(=O)N(c2cc(Cl)cc(Cl)c2)C1=O` (configuration not stated) here?
Its outcome is “inactive”.

With `COP(=S)(OC)Oc1nc(Cl)c(Cl)cc1Cl` as the compound, how does the AC50 read?
Its AC50 is 23.1 µM (active).

Which AC50 does the source give for `CCOc1cc(Oc2ccc(C(F)(F)F)cc2Cl)ccc1[N+](=O)[O-]` here?
Its AC50 is 50 µM (active).

For `COP(N)(=O)SC` (configuration not stated), which outcome is on record?
The outcome was “inactive”.

With `Cc1ccc(-c2c(Cl)nc(C#N)n2S(=O)(=O)N(C)C)cc1` as the compound, how does the AC50 read?
Its AC50 is 50 µM (active).

With `C=CCC1=C(C)C(OC(=O)C2C(C=C(C)C)C2(C)C)CC1=O` (configuration not stated) as the compound, how does the outcome read?
Its outcome is “inactive”.

Which outcome does the source give for `CCCCOC(=O)c1ccccc1C(=O)OCCCC` here?
The outcome was “inactive”.

With `CCOC(=O)CC(SP(=S)(OC)OC)C(=O)OCC` (configuration not stated) as the compound, how does the outcome read?
The outcome was “inactive”.

Tested on: not listed separately
Experiment: CCTE_Mundy_HCI_iCellGluta_NOG_NeuriteCount: CCTE's Neurite Outgrowth Assay in iCellGluta cells for Neurite Count, Mundy Lab (AID 2284342);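 note: chemical exposure about 48 hours starting 2 hours after plating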
Details: not given

Which AC50 does the source give for `CO/C=C(/C(=O)OC)c1ccccc1Oc1cc(Oc2ccccc2C#N)ncn1` here?
Its AC50 is 21.5 µM (active).

For `COC(=O)N(OC)c1ccccc1COc1ccn(-c2ccc(Cl)cc2)n1`, which AC50 is on record?
The AC50 was 3.35 µM (active).

With `CCCCNC(=O)n1c(NC(=O)OC)nc2ccccc21` as the compound, how does the outcome read?
Its outcome is “inactive”.

Which AC50 does the source give for `CN(C)C(=S)SSC(=S)N(C)C` here?
The AC50 was 0.0447 µM (active).

For `C=CCC1=C(C)[C@@H](OC(=O)[C@@H]2[C@@H](C=C(C)C)C2(C)C)CC1=O`, which outcome is on record?
Its outcome is “inactive”.

For `CC(C)(C)c1ccc(CSc2cnn(C(C)(C)C)c(=O)c2Cl)cc1`, which AC50 is on record?
Its AC50 is 0.374 µM (active).

For `N#Cc1nn(-c2c(Cl)cc(C(F)(F)F)cc2Cl)c(N)c1S(=O)C(F)(F)F` (configuration not stated), which outcome is on record?
The outcome was “inactive”.

With `CCCCC(CC)COC(=O)c1ccccc1C(=O)OCC(CC)CCCC` (configuration not stated) as the compound, how does the AC50 read?
Its AC50 is 30.4 µM (active).

With `C=CC1(C)OC(=O)N(c2cc(Cl)cc(Cl)c2)C1=O` (configuration not stated) as the compound, how does the outcome read?
Its outcome is “inactive”.

Which AC50 does the source give for `COP(=S)(OC)Oc1nc(Cl)c(Cl)cc1Cl` here?
Its AC50 is 27.8 µM (active).

Which AC50 does the source give for `CCOc1cc(Oc2ccc(C(F)(F)F)cc2Cl)ccc1[N+](=O)[O-]` here?
Its AC50 is 66.4 µM (active).

With `COP(N)(=O)SC` (configuration not stated) as the compound, how does the outcome read?
Its outcome is “inactive”.

With `Cc1ccc(-c2c(Cl)nc(C#N)n2S(=O)(=O)N(C)C)cc1` as the compound, how does the AC50 read?
The AC50 was 50 µM (active).

For `C=CCC1=C(C)C(OC(=O)C2C(C=C(C)C)C2(C)C)CC1=O` (configuration not stated), which outcome is on record?
Its outcome is “inactive”.

For `CCCCOC(=O)c1ccccc1C(=O)OCCCC`, which outcome is on record?
The outcome was “inactive”.

For `CCOC(=O)CC(SP(=S)(OC)OC)C(=O)OCC` (configuration not stated), which outcome is on record?
The outcome was “inactive”.

Tested on: SERPINA7 (gene 6906)
Experiment: CCTE_GLTED_hTBG: CCTE's human Thyroxine-binding Globulin (TBG) Inhibition Assay, Great Lakes Toxicology and Ecology Division (GLTED) Lab (AID 2284343);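 note: active chemicals lower fluorescence versus DMSO baseline by displacing probe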
Details: not given
Procedure, shortened: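 Cell-free binding assay in which human TBG is incubated with test chemical for 2 hours and displacement of the fluorescent probe ANSA is read at 380 nm excitation/475 nm emission. Activity is fitted against DMSO as the negative control.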

For `Oc1ccccc1-c1ccccc1`, which AC50 is on record?
Its AC50 is 28.1 µM (active).

With `CCCN(CCC)c1c([N+](=O)[O-])cc(S(N)(=O)=O)cc1[N+](=O)[O-]` as the compound, how does the AC50 read?
Its AC50 is 5.43 µM (active).

With `Fc1ccc(Oc2ccnc3cc(Cl)cc(Cl)c23)cc1` as the compound, how does the AC50 read?
Its AC50 is 8.16 µM (active).

With `N#Cc1nn(-c2c(Cl)cc(C(F)(F)F)cc2Cl)c(N)c1S(=O)C(F)(F)F` (configuration not stated) as the compound, how does the AC50 read?
Its AC50 is 24.6 µM (active).

Which AC50 does the source give for `CCOc1cc(Oc2ccc(C(F)(F)F)cc2Cl)ccc1[N+](=O)[O-]` here?
Its AC50 is 4.86 µM (active).

With `Cc1cc(Cl)ccc1OCC(=O)O` as the compound, how does the AC50 read?
The AC50 was 59.6 µM (active).

Which AC50 does the source give for `Cc1ccc(-c2c(Cl)nc(C#N)n2S(=O)(=O)N(C)C)cc1` here?
The AC50 was 33.1 µM (active).

With `OC(c1ccc(Cl)cc1)(c1cncnc1)c1ccccc1Cl` (configuration not stated) as the compound, how does the AC50 read?
The AC50 was 36.5 µM (active).

Which AC50 does the source give for `CCCCOC(=O)c1ccccc1C(=O)OCCCC` here?
Its AC50 is 11.4 µM (active).

Which AC50 does the source give for `C#CCOS(=O)OC1CCCCC1Oc1ccc(C(C)(C)C)cc1` (configuration not stated) here?
Its AC50 is 25.2 µM (active).

Tested on: not listed separately
Experiment: CCTE_Deisenroth_H295R-HTRF_384WELL_ESTRADIOL: CCTE's H295R-HTRF Assay Evaluation of Estradiol Concentration, Deisenroth Lab (AID 2284361; active = hit-call score of the fitted dose curve at least 0.9, where 1 is the maximum; inactive = score below 0.9)
Details: actives raise or lower the signal
Procedure, shortened: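 H295R cells exposed 48 h to chemicals at 0.001 - 100 uM final (nine points, triplicate); estradiol in conditioned medium measured by HTRF immunoassay, fitted bidirectionally versus DMSO. Viability by CellTiter-Glo on same plates.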

With `CCNc1nc(Cl)nc(NC(C)C)n1` as the compound, how does the AC50 read?
The AC50 was 9.8 µM (active).

With `CCCCNC(=O)n1c(NC(=O)OC)nc2ccccc21` as the compound, how does the outcome read?
The outcome was “inactive”.

For `CCCCC(CC)COC(=O)c1ccccc1C(=O)OCC(CC)CCCC` (configuration not stated), which outcome is on record?
Its outcome is “inactive”.

For `OC(c1ccc(Cl)cc1)(c1cncnc1)c1ccccc1Cl` (configuration not stated), which outcome is on record?
Its outcome is “inactive”.

With `COc1nc(NC(C)C)nc(NC(C)C)n1` as the compound, how does the AC50 read?
The AC50 was 34.6 µM (active).

Tested on: not listed separately
Experiment: CCTE_Deisenroth_H295R-HTRF_384WELL_TESTOSTERONE: CCTE's H295R-HTRF Assay Evaluation of Testosterone Concentration, Deisenroth Lab (AID 2284373; active = hit-call score of the fitted dose curve at least 0.9, where 1 is the maximum; inactive = score below 0.9)
Details: actives raise or lower the signal
Procedure, shortened: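 Secreted testosterone was quantified by HTRF immunoassay of medium from human adrenocortical H295R cells after 48 h chemical exposure at 0.001–100 uM final. Gain or loss was fitted against DMSO. ATP-based viability was read on matched wells, five experimental replicates.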

With `CCNc1nc(Cl)nc(NC(C)C)n1` as the compound, how does the outcome read?
Its outcome is “inactive”.

For `CCCCNC(=O)n1c(NC(=O)OC)nc2ccccc21`, which outcome is on record?
Its outcome is “inactive”.

Which outcome does the source give for `CCCCC(CC)COC(=O)c1ccccc1C(=O)OCC(CC)CCCC` (configuration not stated) here?
Its outcome is “inactive”.

Which outcome does the source give for `OC(c1ccc(Cl)cc1)(c1cncnc1)c1ccccc1Cl` (configuration not stated) here?
Its outcome is “inactive”.

With `COc1nc(NC(C)C)nc(NC(C)C)n1` as the compound, how does the outcome read?
The outcome was “inactive”.

Tested on: not listed separately
Experiment: CCTE_Deisenroth_H295R-HTRF_384WELL_CTOX: Cytotoxicity Assessment in CCTE's H295R-HTRF Assay, Deisenroth Lab (AID 2284380)
Details: not given
Procedure, shortened: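 H295R adrenocortical carcinoma cells plated 24 h, then exposed 48 h to nine-point series 0.001–100 uM final, triplicate, n=5. ATP measured by CellTiter-Glo 2.0 luminescence on same plates after medium collection; loss versus DMSO.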

For `CCNc1nc(Cl)nc(NC(C)C)n1`, which outcome is on record?
Its outcome is “inactive”.

With `CCCCNC(=O)n1c(NC(=O)OC)nc2ccccc21` as the compound, how does the AC50 read?
The AC50 was 5.92 µM (active).

Which outcome does the source give for `CCCCC(CC)COC(=O)c1ccccc1C(=O)OCC(CC)CCCC` (configuration not stated) here?
The outcome was “inactive”.

For `OC(c1ccc(Cl)cc1)(c1cncnc1)c1ccccc1Cl` (configuration not stated), which outcome is on record?
Its outcome is “inactive”.

For `COc1nc(NC(C)C)nc(NC(C)C)n1`, which outcome is on record?
The outcome was “inactive”.
